In PubChem BioAssay AID1159606 (Sanford-Burnham Center for Chemical Genomics, 2016):
The campaign covered roughly 360,000 compounds. About 7,300 (2%) were called active. Cut-off read from the data, not from the text of the source: active = inhibition above about 50%; inactive = the rest. This excerpt belongs to a sample that is enriched for actives.

Assay: inhibitors of TWEAK-Fn14 signaling, primary screen, luciferase reporter cells, uHTS (AID 1159606)
Details: TWEAK-stimulated Fn14 reporter cells, luciferase luminescence, 8 h; at 10 µM; stronger effect = higher value

inhibition, active:
CCOC(=O)C1=C(C)N=c2s/c(=C\C(=O)OC)c(=O)n2C1c1ccc(OC)cc1 (stereo unspecified) 87.1%, Cc1cccc(NC(=O)c2nc(S(=O)(=O)Cc3ccccc3)ncc2Cl)c1 75.7%, COc1ccc(NC(=S)SC)cc1OC 68.3%, O=C(O)Cc1csc(NC(=O)CSc2nnnn2-c2ccc(O)cc2)n1 58.4%, COc1ccc(CNC(=O)C[C@H]2C[C@H](C(=O)N3CCOCC3)[C@@]3(CCC4CCCC4)c4[nH]c5ccc(Cl)cc5c4CCN3C2=O)cc1OC 60.6%, Cc1onc(-c2ccccc2)c1-c1nnc(COC(=O)c2ccc(N(C)C)cc2)o1 54.4%, COc1ccc(OC)c(C(=O)c2coc3ccc(OC)cc23)c1 67.6%, CCN(CCn1cccn1)C(=O)CC1C(=O)NCCN1Cc1cccc(OC)c1OC (stereo unspecified) 68.3%, CC(=O)c1cccc(-c2cnc3c(NC=O)cc(-c4ccccc4Oc4ccccc4)cn23)c1 55.7%, OCCCNc1nccc(-c2cc(Nc3cccc(Cl)c3)ncn2)n1 97.3%, C(=N\Nc1ccc2ccccc2n1)/c1ccc2c(c1)OCO2 86.3%, CCOC(=O)C(=Cc1ccccc1)C(=O)c1ccccc1 98.4%, Cc1cccc(CS(=O)(=O)c2ncc(Cl)c(C(=O)Nc3ccc(F)cc3)n2)c1 77%, CC(=O)c1c(C)n(-c2ccc(N(C)C)cc2)c2ccc(OCC(N)=O)cc12 57.5%, CC1(C)CCSC(/C=C/c2ccccc2)=N1 71.7%, CC(=O)c1c(C)[nH]c(C(=O)COC(=O)c2cccc(S(=O)(=O)N(C)c3ccccc3)c2)c1C 101%, COc1cc2[nH]c(=S)n(CCN3CCCCC3C)c(=O)c2cc1OC (stereo unspecified) 77.3%, COc1ccc(-c2csc(Nc3ccccn3)n2)cc1 68.4%, Cc1ccnc(N2C(=O)c3ccccc3C2Nc2ccc3c(c2)OCCO3)c1 (stereo unspecified) 61.2%

inhibition, inactive:
Brc1ccc(-c2nn[nH]n2)cc1 5.03%, CC1CCCC(C)N1/N=C/c1ccccc1OC(F)F (stereo unspecified) -5.12%, O=C(OCc1ccccc1F)c1ccc2c(c1)OCCO2 -12.5%, Cc1nccn1CCC1CCCCN1C(=O)CCc1nnc(-c2ccsc2)o1 (stereo unspecified) -14.9%, CC1(NC(=O)CCS(=O)(=O)c2ccc(Cl)cc2)CCS(=O)(=O)C1 (stereo unspecified) 17.8%, CC(=O)N1CCSc2ccc(S(=O)(=O)N3CCC(C)CC3)cc21 10.4%, COc1ccc(NC(=O)C2Cc3c(-c4ccc(Cl)cc4)ccnc3O2)cc1 (stereo unspecified) 6.65%, CNC(=S)N/N=C/c1ccc(N2CCOCC2)s1 7.48%, O=C(OC1CC2CC1[C@H]1CCCCN1C2=O)N1CCOCC1 (stereo partly specified) 24.2%, CC(=O)c1c(C)n(-c2ccc(C)cc2)c2ccc(O)cc12 15.6%, CC(=O)Nc1c2c(nn1-c1cccc(C)c1)CSC2 -5.72%, Cc1ccccc1S(=O)(=O)NC(=O)C1(C)CCN1C(=O)C1(c2ccccc2)CCCC1 (stereo unspecified) 0.78%, CC1(C)CC(=O)C=C(c2ccc(COC(=O)c3cc(F)cc(F)c3)cc2)C1=O -6.91%, CCC(C)NC(=O)CN(C1CCCCC1)S(C)(=O)=O (stereo unspecified) 5.8%, CCCCc1c(-c2ccc(Br)cc2)ncn1CCc1ccccc1OC 38.9%, O=C(NCCc1ccc(F)cc1)c1n[nH]c2ccccc12 -18.2%, CCC(C)NC(=O)c1ccccc1NC(=O)c1ccccc1N(C)S(C)(=O)=O (stereo unspecified) -11.3%, Cc1cc(N2C(=O)c3ccc(C(=O)NCc4ccccc4)cc3C2=O)no1 -3.3%, CC(C)(C)C1CCC(=O)N2CCC[C@]2(c2ccccc2)C1 (stereo partly specified) -2.82%, C=CC1=C(C(=O)O)N2C(=O)[C@@H](NC(=O)/C(=N\OCC(=O)O)c3csc(N)n3)[C@H]2SC1 14.2%, O=C(NCC(=O)N1CCN(c2ccccc2O)CC1)c1ccc2ccccc2c1 -22.9%, Cc1ccc(CN(CC(=O)NCC2CCCO2)S(=O)(=O)c2ccc(C)cc2)cc1 (stereo unspecified) 5.7%, O=C(NCc1ccc(F)cc1F)[C@@H]1CCCN1C(=O)[C@@H]1CCCN1C(=O)c1cccc(Cl)c1 22.6%, Cc1csc(NC(=O)CSc2nc(=O)cc(N)n2-c2ccc(F)cc2)n1 27.6%, CN(C)S(=O)(=O)N1CCN(c2ccc([N+](=O)[O-])cc2)CC1 -16%, CC1CCN(C(=O)c2cccc(S(=O)(=O)N3CCCc4ccccc43)c2)CC1 -0.65%, Cc1ccc(-c2cc(N)on2)cc1 -5.28%, Cc1cccc(/C(N)=N/OC(=O)c2ccccc2Cl)c1 31.2%, CC(=O)c1ccc(NC(=O)C(C)N(C)CC(=O)Nc2ccccc2Cl)cc1 (stereo unspecified) -3.04%, CCNc1nc(SCCOc2ccccc2)nc(N(C)C)n1 -28.5%, O=C(/C=C/NCc1ccc(F)cc1)c1ccccc1 -22.1%, Cc1ccc(Cl)cc1N1CCN(C(=O)c2cccc3c(=O)c(C)c(-c4ccccc4)oc23)CC1 40.6%, CCOc1ccc(NC(=O)CN(C)CC(=O)Nc2cccc(Cl)c2C)cc1OCC 5.07%, CCN(CC)CCOc1ccc2c(c1)C(=NNC(=O)c1ccccn1)c1cc(OCCN(CC)CC)ccc1-2 -85.7%, NC(=O)c1nnsc1-c1ccc(-c2snnc2C(N)=O)cc1 16.3%, CNC(=O)C1CN(C(=O)c2cccc(S(=O)(=O)N3CCc4ccccc43)c2)c2ccccc2O1 (stereo unspecified) 11.3%, CCOC(=O)CCP(=O)(O)C(O)(c1ccccc1)c1ccccc1 -6.25%, Cc1c(NC(=O)c2cc(-c3ccc(Br)cc3)on2)c(=O)n(-c2ccccc2)n1C 10.9%, O=C(Nc1ccc(Cl)cc1)c1cc2nc(C3CC3)cc(C(F)(F)F)n2n1 -7.24%, CCc1oc(-c2ccc(OC)cc2)c(C(=O)OCCCCCO)c1C(C)OCCO (stereo unspecified) -8.4%, COc1cc2c(C(=O)N3CCN(C)CC3)c(CSc3ccccc3)n(C)c2cc1Br 0.16%, Cc1cc(C)cc(C(=O)OCC(=O)NCCNC(=O)COC(=O)c2cc(C)cc(C)c2)c1 -2.52%, N/C(=N\OC(=O)CCC1CCCCC1)c1ccccn1 18.4%, O=C1Nc2ccccc2NC(c2ccc3c(c2)OCO3)=C1N(Cc1ccc(F)cc1)C(=O)c1ccco1 9.28%, CSc1ccccc1C(=O)Nc1cccc(C(C)=O)c1 0.31%, Cc1ccc(-c2nnn(CC(=O)N(Cc3ccco3)C(C(=O)NC(C)(C)C)c3ccncc3)n2)o1 (stereo unspecified) -9.3%, CCS(=O)(=O)c1ccc2c(c1)N(S(=O)(=O)c1ccccc1)CC(C(=O)O)O2 (stereo unspecified) -19.1%, CC(=O)c1cccc(-c2cnc3c(NC=O)cc(-c4ccc(N(C)C)cc4)cn23)c1 19.9%, COc1ccc(N2CCN(C(=O)C3CCN(S(=O)(=O)c4ccc(C)cc4)CC3)CC2)cc1 -13.2%, Cc1ccc(OCCCC(=O)Nc2ccc(N3CCOCC3)cc2)cc1 4.69%, CC(C)C(C(=O)NC1CCCCC1)N(CC1CCCO1)C(=O)CNS(=O)(=O)c1ccc(F)cc1 (stereo unspecified) 8.87%, Cc1ccccc1NC(=S)NC(=O)Cc1ccc(Cl)cc1 9.93%, Cc1ccc(N(CC(=O)NC2CCCCC2)C(=O)CCCC(=O)Nc2ccccn2)c(C)c1 -5.23%, CS/C(=C\C(=O)c1ccco1)Nc1ccccc1Cl -3.35%, Cc1cc(=O)oc2c3c(cc(OCC(=O)NCC(O)c4ccccc4)c12)OC(C)(C)CC3 (stereo unspecified) -0.31%, COc1cccc(N2CCN(C(=O)Nc3ccc4c(c3)NC(=O)CO4)CC2)c1 8.92%, CN(C)S(=O)(=O)c1ccc(N2CCCC2)c(C(=O)Nc2cccc(F)c2)c1 0.2%, C#CCNC(=O)C1=C[C@@H](c2ccccc2)[C@H](CCCO)[C@@H](OCC)O1 4.59%, CSc1nnc(SCc2nc3sc(C(=O)O)c(C)c3c(=O)[nH]2)s1 15.4%, CC1(C(=O)Nc2ccc3c(c2)OCCO3)CCN1C(=O)Cc1cc(F)ccc1F (stereo unspecified) -3.09%, Cc1csc(=O)n1CCC(=O)OCC(=O)Nc1ccc(N2CCOCC2)cc1 -8.76%, Cc1noc(C)c1S(=O)(=O)N1CCCC(C(=O)Nc2nccs2)C1 (stereo unspecified) 4.3%, CCN(CC)S(=O)(=O)c1cccc(C(=O)NCC(=O)OCC(=O)NCc2ccccc2)c1 0.62%, COc1ccc(NC(=O)CN(C)C(=O)Cc2coc3cc(C)c(C)cc23)cc1 -4.06%, NC(=O)c1ncn([C@@H]2O[C@H](CN=C3NS(=O)(=O)c4ccccc43)[C@@H](O)[C@H]2O)n1 -2.64%, CCOc1ccc(NC(=O)CN(C)C(=O)CSc2ccccc2)cc1OCC 2.8%, O=C(CSc1nnnn1-c1ccc(O)cc1)c1ccc(F)cc1 -10.2%, CC1=NN(C(=O)CCCc2ccccc2)C(O)(C(F)(F)F)C1 (stereo unspecified) -10.4%, Cc1cccnc1CCNC(=O)C1CCC(=O)N(Cc2cccc(F)c2)C1 (stereo unspecified) -10.1%, Cc1ccc2c(c1)NC(=O)[C@@]1(C)[C@@H](c3ccccc3)[C@H]3COc4ccc(Cl)cc4[C@@H]3N1C2=O 15.4%, Nc1nc(SCC(=O)Nc2cc(C(F)(F)F)ccc2Cl)[nH]c(=O)c1NC(=O)c1ccco1 10%, CC(Oc1ccc(Cl)cc1)c1ccnn1S(C)(=O)=O (stereo unspecified) 8.92%
